From PubChem BioAssay (EPA / NIEHS)
Where “and” joins values, the source holds several entries; their conditions need not be identical. Equal values may be shown once. Results filed as inconclusive are left out. Where a structure was tested more than once in an assay, its records may differ in their call. Calls of active or inactive are those of the source. How the source made its calls: active means hit-call score of the fitted dose curve at least 0.9, where 1 is the maximum; inconclusive means response in the unintended direction; inactive means score below 0.9.

Experiments:
[1] = biological target: GAL4 Transcription Factor (Internal Marker), GAL4 (gene 855828) (UniProt P04386); assay: ATG_GAL4_XSP2: Attagene TRANS-FACTORIAL Multi-Species (XSP2) HepG2 Assay for GAL4 Transcription Factor (Internal Marker) (AID 2283814);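 further: GAL4 reporter mRNA background control in MRTU transfected cells not a receptor target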
Chain of GAL4 Transcription Factor (Internal Marker), GAL4 (gene 855828) (P04386 whole entry, looked up, the tested form may be a part): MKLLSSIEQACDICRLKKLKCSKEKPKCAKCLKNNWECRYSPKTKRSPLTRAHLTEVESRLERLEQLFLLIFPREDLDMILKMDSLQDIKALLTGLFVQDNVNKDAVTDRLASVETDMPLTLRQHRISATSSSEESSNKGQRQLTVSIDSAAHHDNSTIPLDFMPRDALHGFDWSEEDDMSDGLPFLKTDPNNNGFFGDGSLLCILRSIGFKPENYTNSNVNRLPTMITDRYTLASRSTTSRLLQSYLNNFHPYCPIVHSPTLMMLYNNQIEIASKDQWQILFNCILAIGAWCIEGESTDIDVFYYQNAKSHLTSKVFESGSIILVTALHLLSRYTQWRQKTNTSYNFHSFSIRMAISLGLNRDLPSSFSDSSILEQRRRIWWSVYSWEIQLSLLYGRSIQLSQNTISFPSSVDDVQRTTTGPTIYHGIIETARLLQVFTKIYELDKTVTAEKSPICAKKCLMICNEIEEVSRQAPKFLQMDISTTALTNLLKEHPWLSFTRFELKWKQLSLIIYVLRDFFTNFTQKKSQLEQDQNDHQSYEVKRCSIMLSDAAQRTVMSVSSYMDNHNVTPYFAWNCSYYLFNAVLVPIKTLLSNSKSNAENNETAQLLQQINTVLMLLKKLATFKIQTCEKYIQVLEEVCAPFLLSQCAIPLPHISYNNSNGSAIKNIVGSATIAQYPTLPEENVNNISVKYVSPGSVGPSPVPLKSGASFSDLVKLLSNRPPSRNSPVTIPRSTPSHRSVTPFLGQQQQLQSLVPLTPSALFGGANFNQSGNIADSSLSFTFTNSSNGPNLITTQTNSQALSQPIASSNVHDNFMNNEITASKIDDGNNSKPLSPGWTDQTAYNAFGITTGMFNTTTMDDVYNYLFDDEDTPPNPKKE
Procedure, shortened: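 HepG2 cells transiently transfected with GAL4-UAS reporter units, stimulated with 3 nM 6-alpha-fluorotestosterone plus 1.5 nM norgestrel, dosed 24 h. Reporter mRNA by RT-PCR/capillary electrophoresis; gain-of-signal fit versus DMSO, background control.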

[2] = test system: turtle Androgen Receptor (AR), gene 101947425; assay: ATG_trAR_XSP2: Attagene TRANS-FACTORIAL Multi-Species (XSP2) HepG2 Assay for turtle Androgen Receptor (AR) (AID 2283815)
Procedure, shortened: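 HepG2 cells transiently transfected with GAL4-UAS reporter units for chimeric NR-Gal4 receptors; 24 h dosing in presence of 3 nM 6-alpha-fluorotestosterone and 1.5 nM norgestrel. Reporter mRNA by RT-PCR and capillary electrophoresis, gain of signal versus DMSO.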

[3] = biological target: zebrafish Estrogen Receptor (ER1), esr1 (gene 259252) (UniProt P57717); assay: ATG_zfER1_XSP2: Attagene TRANS-FACTORIAL Multi-Species (XSP2) HepG2 Assay for zebrafish Estrogen Receptor (ER1) (AID 2283816)
Chain of zebrafish Estrogen Receptor (ER1), esr1 (gene 259252) (P57717 whole entry, looked up, the tested form may be a part): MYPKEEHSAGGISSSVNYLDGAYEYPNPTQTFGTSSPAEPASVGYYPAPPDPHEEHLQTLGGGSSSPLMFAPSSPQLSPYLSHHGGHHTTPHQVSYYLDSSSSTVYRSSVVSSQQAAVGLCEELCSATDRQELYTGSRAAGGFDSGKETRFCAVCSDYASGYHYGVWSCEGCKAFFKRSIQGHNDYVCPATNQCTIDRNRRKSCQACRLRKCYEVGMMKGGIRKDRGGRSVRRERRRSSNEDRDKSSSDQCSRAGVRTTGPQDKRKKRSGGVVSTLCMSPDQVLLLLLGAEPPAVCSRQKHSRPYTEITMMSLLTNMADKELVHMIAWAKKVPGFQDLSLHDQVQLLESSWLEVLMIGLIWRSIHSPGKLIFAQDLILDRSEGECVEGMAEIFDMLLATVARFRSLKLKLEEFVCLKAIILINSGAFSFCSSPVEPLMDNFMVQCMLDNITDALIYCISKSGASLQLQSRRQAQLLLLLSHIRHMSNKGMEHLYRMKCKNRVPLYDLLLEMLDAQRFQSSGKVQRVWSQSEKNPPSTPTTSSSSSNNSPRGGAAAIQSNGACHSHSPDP
Procedure, shortened: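 HepG2 cells transiently transfected with a GAL4-UAS reporter and a chimeric zebrafish ER1-Gal4 construct, dosed 24 h. Reporter mRNA quantified by RT-PCR, labelling, HpaI digestion and capillary electrophoresis, relative to DMSO.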

[4] = biological target: chicken Estrogen Receptor (ERa), ESR1 (gene 396099) (UniProt P06212); assay: ATG_chERa_XSP2: Attagene TRANS-FACTORIAL Multi-Species (XSP2) HepG2 Assay for chicken Estrogen Receptor (ERa) (AID 2283817);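 further: actives raise reporter signal above DMSO so AC50 reflects ER activation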
Chain of chicken Estrogen Receptor (ERa), ESR1 (gene 396099) (P06212 whole entry, looked up, the tested form may be a part): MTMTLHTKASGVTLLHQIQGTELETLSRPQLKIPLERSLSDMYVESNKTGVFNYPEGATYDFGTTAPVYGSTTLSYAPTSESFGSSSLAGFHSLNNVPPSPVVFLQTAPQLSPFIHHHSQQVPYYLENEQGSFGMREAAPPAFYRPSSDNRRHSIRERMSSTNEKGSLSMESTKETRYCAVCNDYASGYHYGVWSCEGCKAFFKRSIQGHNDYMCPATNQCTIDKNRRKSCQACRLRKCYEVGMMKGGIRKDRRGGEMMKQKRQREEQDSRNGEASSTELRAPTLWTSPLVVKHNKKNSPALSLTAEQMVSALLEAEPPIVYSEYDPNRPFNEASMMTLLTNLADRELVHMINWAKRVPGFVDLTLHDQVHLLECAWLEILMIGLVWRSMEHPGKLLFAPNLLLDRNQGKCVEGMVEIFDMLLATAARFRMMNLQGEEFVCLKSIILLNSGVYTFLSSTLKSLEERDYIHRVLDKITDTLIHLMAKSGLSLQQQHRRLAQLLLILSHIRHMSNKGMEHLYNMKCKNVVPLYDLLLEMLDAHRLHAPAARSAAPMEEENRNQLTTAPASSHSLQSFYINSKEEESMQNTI
Procedure, shortened: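 Transiently transfected HepG2 cells expressing chimeric chicken ERa-GAL4 reporter units, dosed 24 h with 3 nM 6-alpha-fluorotestosterone and 1.5 nM norgestrel present. Reporter mRNA measured by RT-PCR and capillary electrophoresis; gain-of-signal fitted relative to DMSO.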

[5] = test system: zebrafish Estrogen Receptor (ER2a), gene 317734; assay: ATG_zfER2a_XSP2: Attagene TRANS-FACTORIAL Multi-Species (XSP2) HepG2 Assay for zebrafish Estrogen Receptor (ER2a) (AID 2283818);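 further: hits raise reporter mRNA so AC50 reflects activation of zebrafish ER2a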
Procedure, shortened: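 HepG2 cells transiently transfected with GAL4-UAS reporter units and chimeric zebrafish ER2a-Gal4, exposed 24 h; medium contains 3 nM 6-alpha-fluorotestosterone and 1.5 nM norgestrel. Reporter mRNA quantified by RT-PCR, HpaI digestion, capillary electrophoresis; gain versus DMSO.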

[6] = test system: chicken Androgen Receptor (AR), gene 422165; assay: ATG_chAR_XSP2: Attagene TRANS-FACTORIAL Multi-Species (XSP2) HepG2 Assay for chicken Androgen Receptor (AR) (AID 2283819);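 further: hits raise reporter mRNA above DMSO so potency is for activation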
Procedure, shortened: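 HepG2 cells transiently transfected with chicken AR–GAL4 chimeric reporter constructs, stimulated with 3 nM 6-alpha-fluorotestosterone plus 1.5 nM norgestrel, dosed 24 h. Reporter mRNA quantified by RT-PCR and capillary electrophoresis; gain of signal fitted versus DMSO.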

[7] = test system: frog Estrogen Receptor (ER), gene 398734; assay: ATG_frER1_XSP2: Attagene TRANS-FACTORIAL Multi-Species (XSP2) HepG2 Assay for frog Estrogen Receptor (ER) (AID 2283821);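 further: hits raise reporter mRNA above DMSO baseline so potency means agonist or activator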
Procedure, shortened: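 HepG2 cells transiently transfected with GAL4-UAS reporter units expressing a chimeric frog ER-Gal4 protein; 24 h exposure. Reporter mRNA quantified by RT-PCR, fluorescent labelling and capillary electrophoresis; gain of signal fitted against DMSO baseline.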

[8] = ATG_M_19_XSP2: Attagene TRANS-FACTORIAL Multi-Species (XSP2) HepG2 Assay for M32 Transcription Factor (Internal Marker) (AID 2283822)
Procedure, shortened: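 Internal background marker in a multi-species nuclear receptor TRANS panel: transfected HepG2 cells exposed 24 h, with 3 nM 6-alpha-fluorotestosterone and 1.5 nM norgestrel present. Readout is RT-PCR of reporter transcripts resolved by capillary electrophoresis, gain-of-signal versus DMSO.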

[9] = test system: zebrafish Estrogen Receptor (ER2b), gene 317733; assay: ATG_zfER2b_XSP2: Attagene TRANS-FACTORIAL Multi-Species (XSP2) HepG2 Assay for zebrafish Estrogen Receptor (ER2b) (AID 2283823);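 further: fitted upward as reporter gain over DMSO so potency reflects activation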
Procedure, shortened: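 Read-out: fluorescent reporter mRNA, measured by RT-PCR then capillary electrophoresis after HpaI digestion. HepG2 cells carried transiently transfected multi-reporter TRANS constructs (NR-Gal4 chimeras); 24 h chemical exposure; activity scored upward versus DMSO control.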

[10] = test system: frog Androgen Receptor (AR), gene 399456; assay: ATG_frAR_XSP2: Attagene TRANS-FACTORIAL Multi-Species (XSP2) HepG2 Assay for frog Androgen Receptor (AR) (AID 2283824);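 further: actives raise reporter signal above DMSO so AC50 reflects agonist-like induction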
Procedure, shortened: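 HepG2 cells transiently transfected with GAL4-UAS reporter units and frog (Xenopus laevis) AR-Gal4 chimera; reporter mRNA measured 24 h after dosing by RT-PCR and capillary electrophoresis. Gain of signal fitted relative to DMSO baseline.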

[11] = test system: zebrafish Androgen Receptor (AR), gene 100005148; assay: ATG_zfAR_XSP2: Attagene TRANS-FACTORIAL Multi-Species (XSP2) HepG2 Assay for zebrafish Androgen Receptor (AR) (AID 2283825);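 further: hits raise reporter mRNA above DMSO so AC50 reflects agonist-type gain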
Procedure, shortened: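 Zebrafish AR–GAL4 chimera transiently expressed with GAL4-UAS reporter in HepG2 cells, co-stimulated with 3 nM 6-alpha-fluorotestosterone and 1.5 nM norgestrel; 24 h dosing, reporter mRNA read by RT-PCR/capillary electrophoresis versus DMSO.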

[12] = test system: frog Estrogen Receptor (ER2), gene 100174814; assay: ATG_frER2_XSP2: Attagene TRANS-FACTORIAL Multi-Species (XSP2) HepG2 Assay for frog Estrogen Receptor (ER2) (AID 2283828)
Procedure, shortened: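 HepG2 cells transiently transfected with multiplexed GAL4-UAS reporter units expressing chimeric frog ER2–Gal4 protein; reporter mRNA measured 24 h after chemical dosing by RT-PCR, fluorescent labeling and capillary electrophoresis. Gain-of-signal fitted relative to DMSO baseline.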

[13] = biological target: Peroxisome proliferator-activated receptor gamma (Homo sapiens) (UniProt P37231); assay: ATG_hPPARg_XSP2: Attagene TRANS-FACTORIAL Multi-Species (XSP2) HepG2 Assay for human Peroxisome Proliferator-activated Receptor gamma (PPARg) (AID 2283829);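 further: actives raise reporter mRNA above DMSO so AC50 reflects PPARg activation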
Chain of Peroxisome proliferator-activated receptor gamma (Homo sapiens) (P37231 whole entry, looked up, the tested form may be a part): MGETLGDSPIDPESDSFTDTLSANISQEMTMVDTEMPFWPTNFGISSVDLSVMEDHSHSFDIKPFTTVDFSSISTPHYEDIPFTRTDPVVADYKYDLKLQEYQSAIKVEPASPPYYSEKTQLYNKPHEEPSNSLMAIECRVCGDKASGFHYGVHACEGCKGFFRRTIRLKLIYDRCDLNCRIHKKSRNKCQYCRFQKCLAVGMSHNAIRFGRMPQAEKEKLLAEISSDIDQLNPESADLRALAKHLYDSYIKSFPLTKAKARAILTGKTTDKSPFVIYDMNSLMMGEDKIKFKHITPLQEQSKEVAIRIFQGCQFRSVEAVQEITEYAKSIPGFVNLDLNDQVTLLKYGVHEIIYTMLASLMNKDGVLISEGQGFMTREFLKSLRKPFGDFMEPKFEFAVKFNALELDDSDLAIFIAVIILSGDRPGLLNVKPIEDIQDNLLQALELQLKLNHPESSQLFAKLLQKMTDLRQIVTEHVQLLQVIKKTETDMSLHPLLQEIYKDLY
Procedure, shortened: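 HepG2 cells transiently transfected with multiplexed GAL4-UAS reporter units for chimeric NR-Gal4 receptors, dosed 24 h. Reporter mRNA quantified by RT-PCR, 6-FAM labeling, HpaI digestion and capillary electrophoresis; gain-of-signal fitted against DMSO baseline.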

[14] = biological target: mouse Peroxisome Proliferator-activated Receptor gamma (PPARg), Pparg (gene 19016) (UniProt P37238); assay: ATG_mPPARg_XSP2: Attagene TRANS-FACTORIAL Multi-Species (XSP2) HepG2 Assay for mouse Peroxisome Proliferator-activated Receptor gamma (PPARg) (AID 2283830);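 further: hits are gains in reporter mRNA above DMSO so AC50 marks activation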
Chain of mouse Peroxisome Proliferator-activated Receptor gamma (PPARg), Pparg (gene 19016) (P37238 whole entry, looked up, the tested form may be a part): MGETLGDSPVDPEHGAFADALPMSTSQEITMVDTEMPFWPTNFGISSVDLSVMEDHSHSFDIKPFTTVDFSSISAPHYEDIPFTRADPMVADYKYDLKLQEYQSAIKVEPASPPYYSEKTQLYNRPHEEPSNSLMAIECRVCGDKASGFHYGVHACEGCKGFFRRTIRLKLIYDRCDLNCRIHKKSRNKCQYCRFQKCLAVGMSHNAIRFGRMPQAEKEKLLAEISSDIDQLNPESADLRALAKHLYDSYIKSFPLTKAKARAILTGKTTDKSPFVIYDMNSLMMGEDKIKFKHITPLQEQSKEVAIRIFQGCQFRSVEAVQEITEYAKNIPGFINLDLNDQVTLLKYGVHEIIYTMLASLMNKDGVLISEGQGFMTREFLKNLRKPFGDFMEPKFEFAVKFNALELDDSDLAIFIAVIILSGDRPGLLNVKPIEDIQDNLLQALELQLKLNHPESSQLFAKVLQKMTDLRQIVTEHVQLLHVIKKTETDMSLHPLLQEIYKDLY
Procedure, shortened: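 HepG2 cells transiently transfected with GAL4-UAS reporter units for chimeric NR-Gal4 proteins including mouse PPARg, exposed 24 h; medium contained 3 nM 6-alpha-fluorotestosterone and 1.5 nM norgestrel. Reporter mRNA quantified by RT-PCR, HpaI digestion and capillary electrophoresis, vs DMSO.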

[15] = biological target: Nuclear receptor subfamily 1 group I member 2 (Mus musculus) (UniProt O54915); assay: ATG_mPXR_XSP2: Attagene TRANS-FACTORIAL Multi-Species (XSP1) HepG2 Assay for mouse Pregnane X Receptor (PXR) (AID 2283831)
Chain of Nuclear receptor subfamily 1 group I member 2 (Mus musculus) (O54915 whole entry, looked up, the tested form may be a part): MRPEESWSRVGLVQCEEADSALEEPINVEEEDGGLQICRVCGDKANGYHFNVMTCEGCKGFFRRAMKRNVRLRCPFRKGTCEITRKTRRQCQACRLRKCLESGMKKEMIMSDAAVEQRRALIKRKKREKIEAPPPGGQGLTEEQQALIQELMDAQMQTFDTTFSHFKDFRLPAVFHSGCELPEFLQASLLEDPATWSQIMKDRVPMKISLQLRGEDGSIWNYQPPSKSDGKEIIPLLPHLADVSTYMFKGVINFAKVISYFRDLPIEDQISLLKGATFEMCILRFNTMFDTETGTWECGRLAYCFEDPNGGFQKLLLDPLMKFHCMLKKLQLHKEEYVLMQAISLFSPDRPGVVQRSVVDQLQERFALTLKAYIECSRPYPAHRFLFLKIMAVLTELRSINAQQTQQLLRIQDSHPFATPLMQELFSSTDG
Procedure, shortened: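 HepG2 cells transiently transfected with GAL4-UAS reporter units expressing chimeric NR-GAL4 proteins; reporter mRNA measured 24 h after dosing by RT-PCR with 6-FAM labelling and capillary electrophoresis, gain of signal relative to DMSO.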

[16] = biological target: zebrafish Thyroid Hormone Receptor alpha (TRa), thraa (gene 30670) (UniProt Q98867); assay: ATG_zfTRa_XSP2: Attagene TRANS-FACTORIAL Multi-Species (XSP1) HepG2 Assay for zebrafish Thyroid Hormone Receptor alpha (TRa) (AID 2283832);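 further: actives raise zebrafish TRa-Gal4 reporter transcript above DMSO baseline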
Chain of zebrafish Thyroid Hormone Receptor alpha (TRa), thraa (gene 30670) (Q98867 whole entry, looked up, the tested form may be a part): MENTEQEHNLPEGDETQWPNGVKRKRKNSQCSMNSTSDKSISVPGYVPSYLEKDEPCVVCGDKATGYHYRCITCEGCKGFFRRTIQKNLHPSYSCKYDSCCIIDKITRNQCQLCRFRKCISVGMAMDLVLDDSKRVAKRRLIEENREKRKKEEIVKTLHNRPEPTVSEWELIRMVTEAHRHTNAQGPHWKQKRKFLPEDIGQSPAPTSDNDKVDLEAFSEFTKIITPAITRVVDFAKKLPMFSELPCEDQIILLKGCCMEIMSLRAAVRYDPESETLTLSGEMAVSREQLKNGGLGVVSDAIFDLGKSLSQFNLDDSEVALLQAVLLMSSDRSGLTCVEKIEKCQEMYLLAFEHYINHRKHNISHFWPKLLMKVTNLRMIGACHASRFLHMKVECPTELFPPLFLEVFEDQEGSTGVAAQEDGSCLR
Procedure, shortened: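 Chimeric receptor-Gal4 activity was assessed in transfected human liver HepG2 cells 24 h after dosing, using reporter transcript levels detected by RT-PCR and capillary electrophoresis. DMSO served as baseline.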

[17] = test system: zebrafish Peroxisome Proliferator-activated Receptor gamma (PPARg), gene 557037; assay: ATG_zfPPARg_XSP2: Attagene TRANS-FACTORIAL Multi-Species (XSP2) HepG2 Assay for zebrafish Peroxisome Proliferator-activated Receptor gamma (PPARg) (AID 2283833);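 further: actives increase reporter signal over DMSO so AC50 reflects activation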
Procedure, shortened: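 HepG2 cells transiently transfected with GAL4-UAS reporter units expressing a zebrafish PPARg–GAL4 chimera; compound exposure 24 h. Reporter mRNA quantified by RT-PCR with fluorescent labelling and capillary electrophoresis; gain of signal fitted relative to DMSO baseline.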

[18] = test system: turtle Thyroid Hormone Receptor, alpha (TRa), gene 101949057; assay: ATG_trTRa_XSP2: Attagene TRANS-FACTORIAL Multi-Species (XSP1) HepG2 Assay for turtle Thyroid Hormone Receptor, alpha (TRa) (AID 2283834);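 further: hits raise reporter mRNA over the DMSO baseline so AC50 marks activators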
Procedure, shortened: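 HepG2 cells transiently transfected with multiplexed GAL4-UAS reporter units expressing chimeric NR-Gal4 proteins were dosed for 24 hours. Reporter mRNA was quantified by RT-PCR with 6-FAM labelling and capillary electrophoresis, gain of signal scored against DMSO.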

Measured: AC50

O=C(Oc1ccccc1)c1ccc(O)cc1
active: [3] 58.3 µM | [4] 27.8 µM | [5] 63.9 µM and 27.7 µM | [7] 27.2 µM | [9] 51.2 µM and 4.93 µM | [12] 72.4 µM and 4.8 µM | [13] 100 µM | [14] 68.1 µM | [15] 33.2 µM
inactive: [1] | [2] | [3] | [4] | [6] | [7] | [8] | [10] | [11] | [13] | [14] | [16] | [17] | [18]

CCCCCCCCCCCCN
inactive: [1] | [2] | [3] | [5] | [6] | [7] | [8] | [9] | [10] | [15] | [17] | [18]
active: [4] 48.3 µM | [5] 46.7 µM | [12] 55.1 µM | [13] 30 µM and 11.9 µM | [14] 46.2 µM and 37.7 µM
